Screen size: about 2,100 compounds; about 650 (31%) were called active. Inconclusive results (about 16%) are left out. Calls follow the shape of the dose curve; as a rule, active = well fitted inhibition curve with a large enough effect; inconclusive = small, poorly fitted or top-dose-only effect; inactive = flat fitted curve, though single readings scatter. The list shows a part of the results.
Potency is read from the fitted curve at half-maximal effect.

The nature of the assay: qHTS for inhibitors of Vif-A3G interactions: Cherry picks. Also: nearly all actives have a fitted effect of over 80% in size. As to activity, negative = fluorescence increase: % of control where 0% means no effect. The note with it: HeLa A3G-eYFP + Vif (tagged APOBEC3G with the HIV-1 protein that degrades it), 24 h; Potency: eYFP fluorescence increase; series mostly up to 36.9 µM; activity, negative = fluorescence increase: at the top concentration. The text has this:
The recent discovery and characterization of host restriction factors, which provide a potent defense to invading retroviruses, has provided new targets for antiviral drug development. APOBEC3G (A3G) and APOBEC3F (A3F) are potent cytidine deaminases that block HIV-1 replication; HIV-1 expresses the Vif protein, which counteracts A3G and A3F by binding to them and inducing their proteasomal degradation. The Vif-A3G and Vif-A3F interactions provide two potential targets for development of small molecules which can interfere with the ability of Vif to degrade A3G or A3F. […] To identify inhibitors that can interfere with Vif mediated degradation of A3G and A3F, we have developed Hela cell lines that stably express A3G or A3F tagged with eYFP at the C-terminal end (A3G-eYFP or A3F-eYFP, respectively) and Vif. In the absence of an inhibitor, Vif induces degradation of A3G-eYFP and A3F-eYFP, and the cells are not fluorescent. In the presence of an inhibitor, it is expected that Vif will be unable to degrade A3G-eYFP and/or A3F-eYFP, resulting in an increase in yellow fluorescence. In this assay, Vif A3G was screened against the cherry picks ordered from the MLSMR. NIH Chemical Genomics Center [NCGC] NIH Molecular Libraries Probe Centers Network [MLPCN] MLPCN Grant: MH093245 Assay Submitter (PI): Vinay Pathak, National Cancer Institute
A3G-Vif cells were harvested from T225 flask and resuspended in phenol free OPTI-MEM medium with 5% FBS. Then 5 uL of 140,000 cells/mL resuspended cells was dispensed into each well of low base Aurora COC 1,536-well plates (black walled, clear bottom) using a Multidrop Combi dispenser. After overnight culture at 37 deg C with 5% CO2, a total of 23 nL of compounds at 5 selected concentrations from the NPC or positive control (2 mM stock of MG132) in DMSO was transferred to each well of the assay plate using a pintool (Kalypsys, San Diego, CA), and the plates were further incubated at 37 deg C with 5% CO2 for 24 hours. After that, the plates were measured on Acumen Explorer (TTP Lab Tech). The fluorescence was detected by 488 nm/Ex and […].
(Quantitative high-throughput screening tests each substance at several concentrations.)
`CC(C)CCCn1c(O)c(/C=C2/C=CC=N2)c(=O)[nH]c1=O`: the Potency is 23.1 µM (active).
Consider `O=c1c2ccccc2nc(/C=C/c2ccc([N+](=O)[O-])o2)n1-c1ccc(O)cc1`, for which the Potency was 15.8 µM (active).
The same measure, in the same setting: as for `CCN(CC)c1ccc(N=Cc2c(O)n(Cc3ccccc3)c(=O)[nH]c2=O)cc1`, the figure is 7.31 µM (active).
As for `Cc1cccc(N2C(=O)NC(=O)/C(=C\C=C\c3ccco3)C2=O)c1`, the “activity, negative = fluorescence increase” value is -12.9% (inactive).
Regarding `Cc1ccccc1-n1c(/C=C/c2ccc(N(C)C)cc2)nc2ccccc2c1=O`, the Potency is 5.8 µM (active).
On the same count and under the same terms, under `Cc1cccc(-n2c(O)c(/C=C/C=Nc3ccccc3)c(=O)[nH]c2=O)c1` stands 5.17 µM (active).
Take `CC/C(=N\NC(=O)c1ccccc1O)c1c(O)n(Cc2ccccc2)c(=O)[nH]c1=O`: the Potency was 20.6 µM (active).
The same measure, in the same setting: under `COCCCn1c(=O)/c(=C\c2ccccc2OC(F)F)s/c1=C(/C#N)C(=O)NCCOC` stands 20.6 µM (active).
The same measure, in the same setting: as for `CN1CCN(c2ccc(/C=C3\C(=O)NC(=S)N(c4cccc(Br)c4)C3=O)o2)CC1`, the figure is 18.4 µM (active); as for `CCCCn1c(O)c(C(=O)/C=C/c2c[nH]c3ccccc23)c(=O)[nH]c1=O`, 15.8 µM (active).
As to `CN1C(=O)C(=Cc2ccc(N3CCCCC3)o2)C(=O)N(C)C1=S`, the Potency was 7.31 µM (active).
On the same count and under the same terms, as for `Cc1cccc(-n2c(/C=C/c3ccc([N+](=O)[O-])o3)nc3ccccc3c2=O)c1`, the figure is 3.66 µM (active).
Consider `CC(=O)O[C@@]12CO[C@@H]1C[C@H](OC1OCC(O)C(O)C1O)[C@@]1(C)C(=O)[C@H](O)C3=C(C)[C@@H](OC(=O)[C@H](O)[C@@H](NC(=O)c4ccccc4)c4ccccc4)C[C@@](O)([C@@H](OC(=O)c4ccccc4)C12)C3(C)C` (stereo partly drawn), for which the “activity, negative = fluorescence increase” value was -10.3% (inactive).
As to `CC(C)c1ccc(N2C(=O)NC(=O)/C(=C\C=C\c3ccco3)C2=O)cc1`, the Potency is 17.7 µM (active).
Still for that read-out and setting: as for `O=c1c2ccccc2nc(/C=C/c2ccccc2O)n1-c1ccc(Br)cc1`, the figure is 20.6 µM (active); as for `O=C1NC(=S)SC1=Cc1ccc(N(CCCl)CCCl)cc1`, 15.8 µM (active).
For `N#CC1=C(N)Oc2c(c(=O)sc3ccccc23)C1c1cccnc1` (stereo not drawn), the “activity, negative = fluorescence increase” value is -9.63% (inactive).
On the same count and under the same terms, as for `COCCCNC(=O)c1c(NC(=O)c2ccco2)n(Cc2ccccc2)c2nc3ccccc3nc12`, the figure is 0.679% (inactive).
On to `COc1ccc(-c2ccc(OC)c(OC)c2OC)cc1`, for which the “activity, negative = fluorescence increase” value was -11.7% (inactive).
The same measure, in the same setting: under `Cc1cc(C)cc(N2C(=O)NC(=O)/C(=C\C=C\c3ccco3)C2=O)c1` stands -22.3% (inactive).
Take `CC(C)c1ccc(N2C(=O)NC(=O)/C(=C/C=C/c3ccco3)C2=O)cc1`: the Potency was 17.7 µM (active).
For the compound `CN1C(=O)/C(=C/c2ccc(N3CCCCCC3)o2)C(=O)NC1=S`, the Potency is 15.8 µM (active).
Consider `CN(C)c1ccc(C(=O)c2ccc(N(C)C)cc2)cc1`, for which the “activity, negative = fluorescence increase” value is -0.231% (inactive).
Same read-out and setting: as for `Cc1cccc(CN2CCCC(C(=O)c3cccc(OC(C)C)c3)C2)n1` (stereo not drawn), the figure is -4.3% [at 46.1 µM] (inactive).
On to `C=C1C(=O)OC2C1CCC(C)C1(O)C=CC(=O)C21C` (stereo not drawn), for which the “activity, negative = fluorescence increase” value was 0.263% (inactive).
As for `CCN(CC)c1ccc(/C=C2\C(=O)NC(=S)N(c3ccc(OC)cc3OC)C2=O)o1`, the Potency was 16.4 µM (active).
As to `C/C(=C\c1ccc(N(C)C)cc1)[N+](=O)[O-]`, the “activity, negative = fluorescence increase” value is 0.666% (inactive).
As for `COc1ccc(-n2cnc3cc(C(=O)N4CCC5(CC4)OCCO5)ccc32)cc1`, the “activity, negative = fluorescence increase” value is 3.42% (inactive).
As for `CC(=O)OC1C2(CC3N4C(=O)C5(CO)SSC4(CC31O)C(=O)N5C)OC(C)C(C)(C)C2=O` (stereo not drawn), the “activity, negative = fluorescence increase” value was -3.88% (inactive).
Same read-out and setting: under `O=[N+]([O-])c1ccc(N2CCOCC2)c2c1no[n+]2[O-]` stands -16.4% (inactive).
With `COc1cc2c(cc1O)[C@@H]1Cc3ccc(OC)c(O)c3CN1CC2`, the “activity, negative = fluorescence increase” value was -7.77% (inactive).
Consider `CCCCNC(=O)/C(C#N)=c1\s/c(=C\c2ccccc2OC(F)F)c(=O)n1CCCOC`, for which the Potency was 16.4 µM (active).
In the case of `Cc1c2ccncc2c(C)c2c1[nH]c1ccccc12`, the Potency is 14.6 µM (active).
Still for that read-out and setting: as for `O=C1NC(=O)N(c2ccc3c(c2)OCO3)C(=O)/C1=C/c1ccc(N2CCCCC2)o1`, the figure is 23.1 µM (active).
Consider `CCS(=O)(=O)N1N=C(c2cccc(NS(C)(=O)=O)c2)CC1c1ccccc1` (stereo not drawn), for which the Potency is 18.4 µM (active).
Same read-out and setting: under `O=C1NC(=O)N(c2ccc3c(c2)OCO3)C(=O)/C1=C\c1ccc(N2CCCCC2)o1` stands 20.6 µM (active); under `Cc1cc(N(CCCl)CCCl)ccc1C=Cc1ccncn1`, 23.1 µM (active).
With `Cc1cccc(-n2c(/C=C/c3c(C)[nH]c4ccccc34)nc3ccccc3c2=O)c1`, the Potency is 16.4 µM (active).
On to `CCN(CC)c1ccc(/C=C2\C(=O)NC(=S)N(C)C2=O)o1`, for which the Potency is 12.5 µM (active).
As for `CCN(CC)c1ccc(N=Cc2c(O)n(CCC3=CCCCC3)c(=O)[nH]c2=O)cc1`, the Potency was 3.66 µM (active).
As to `CN(C)c1ccc(/C=C/C=C2/C(=O)NC(=O)N(c3ccccc3)C2=O)cc1`, the Potency is 23.1 µM (active).
Turning to `Nc1ccc2c3c(cccc13)-c1ccccc1-2`, the Potency was 4.11 µM (active).
Same read-out and setting: as for `CCN(CC)c1ccc(C=C2C(=O)N(C)C(=S)N(C)C2=O)o1`, the figure is 14 µM (active); as for `COCCNC(=O)c1c(NC(=O)c2ccc(Br)o2)n(Cc2ccccc2)c2nc3ccccc3nc12`, 20.6 µM (active); as for `Cc1cc(N2CCCC2)ccc1C=C(C#N)C#N`, 7.31 µM (active).
Turning to `CCN1C(=O)/C(=C/c2ccc(N(CC)CC)cc2OC)C(=O)NC1=S`, the “activity, negative = fluorescence increase” value is -8.27% [at 46.1 µM] (inactive).
In the case of `CCC(C)N1C(=O)/C(=C\c2ccc(N3CCCCCC3)cc2)C(=O)NC1=S` (stereo not drawn), the “activity, negative = fluorescence increase” value was -23.4% [at 46.1 µM] (inactive).
On to `O=c1nc(/C=C/c2ccc(Cl)cc2Cl)cc(C(F)(F)F)[nH]1`, for which the “activity, negative = fluorescence increase” value is -0.355% (inactive).
On to `CN1/C(=C\C=C2C(=O)NC(=O)NC2=O)C(C)(C)c2ccccc21`, for which the Potency is 4.61 µM (active).
On the same count and under the same terms, as for `CC1=CC(=Cc2sc3ccccc3[n+]2C)C=C(C)O1`, the figure is 6.51 µM (active).
`Cc1ccc(CNC(=O)c2ccccc2NC(=O)c2nsc3ccccc23)cc1`: the Potency was 20.6 µM (active).
Still for that read-out and setting: as for `CN1C(=O)C(=Cc2ccc(N3CCOCC3)o2)C(=O)N(C)C1=O`, the figure is 23.1 µM (active); as for `O=C1/C(=C/c2ccc3c(c2)OCO3)SC(=S)N1CCC(=O)N(CCO)c1ccccc1`, 23.1 µM (active).
On to `CN1C(=O)/C(=C\c2ccc(N3CCCCC3)o2)C(=O)NC1=S`, for which the Potency was 17.7 µM (active).
Take `Cc1cc(/C=C2\C(=O)NC(=O)N(c3ccc(Br)cc3)C2=O)c(C)n1C`: the “activity, negative = fluorescence increase” value is -0.904% (inactive).
Consider `COC(=O)C1=C(C)N(Cc2ccco2)C(=O)/C1=C\c1ccc(N(C)C)cc1`, for which the Potency was 13 µM (active).
Regarding `NC(=Nc1ccccc1)NN=Cc1c[nH]c2ccccc12`, the “activity, negative = fluorescence increase” value is -1.44% (inactive).
`O=Cc1c(C(=O)O)n(Cc2ccc(Cl)cc2)c2ccccc12`: the Potency was 20.6 µM (active).
Same read-out and setting: as for `CN1C(=O)C(=Cc2ccc(N3CCOCC3)o2)C(=O)N(C)C1=S`, the figure is 20.6 µM (active); as for `COc1ccc(-n2c(/C=C/c3ccc(O)c(OC)c3)nc3ccccc3c2=O)cc1`, 23.1 µM (active).
On to `C=CCn1c(O)c(C(C)=Nc2ccc(N(CC)CC)cc2)c(=O)[nH]c1=O`, for which the “activity, negative = fluorescence increase” value is -6.28% (inactive).
On the same count and under the same terms, under `O=C1CN=C(c2cccc(Br)c2)c2cc(Br)ccc2N1` stands -0.913% (inactive).
Consider `O=c1[nH]c(CN2CC=C(c3ccccc3)CC2)nc2scc(-c3ccccc3)c12`, for which the Potency was 23.1 µM (active).

The values are drawn from PubChem BioAssay AID651812 (National Center for Advancing Translational Sciences (NCATS), 2012).
